Source: PubChem BioAssay (Tox21)
Results filed as inconclusive are left out. A call without a number means that no potency is given here. A number with no mark means an inactive call. Calls of active or inactive are those of the source. The call rests on the fitted dose curve; in most records, active means well fitted curve in the direction sought with a large enough effect in the repeat runs; inconclusive means weak or mixed curves; inactive means no such curve, though single readings can be large; an effect the other way counts as inactive or inconclusive.

Assays:
[1] = A CellTox Green Cytotoxicity Assay to monitor cytotoxicity in HepG2 cells - 32 hour (AID 1224883); further: nearly all actives have a fitted effect of over 50% in size
How it was run: (§1)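 First, HepG2 cells (600/well) mixed with reagent were plated; second, after 5 h at 37 C they received compounds via pintool; third, fluorescence was measured at 0 h through 40 h at 8 h intervals.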

[2] = A CellTox Green Cytotoxicity Assay to monitor cytotoxicity in HEK293 cells - 8 hour (AID 1224884); further: nearly all actives have a fitted effect of over 35% in size
How it was run: (§2)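 Dead-cell fluorescence measured kinetically: asymmetric cyanine dye, HEK293, 600 cells/well, 5 h settle, 23 nL cpd/DMSO, 37 C, reads 0–40 h every 8 h.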

[3] = qHTS RealTime-Glo MT Cell Viability Assay in HEK293 cells - 24 hour (AID 1224886); further: nearly all actives have a fitted effect of over 50% in size
How it was run: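 Reads taken at 0, 8, 16, 24, 32 and 40 h from the same wells. HEK293 cells (600/well) carried RealTime-Glo reagents from seeding, with compound added after a 5 h settle at 37 C.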

[4] = A CellTox Green Cytotoxicity Assay to monitor cytotoxicity in HEK293 cells - 16 hour (AID 1224888); further: nearly all actives have a fitted effect of over 35% in size
How it was run: as §2

[5] = qHTS RealTime-Glo MT Cell Viability Assay in HepG2 cells - 0 hour (AID 1224889); further: nearly all actives have a fitted effect of over 50% in size
How it was run: (§3)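 HepG2 suspension premixed with RealTime-Glo reagents is plated at 600 cells per well and left 5 h at 37 C/5% CO2. Compounds in DMSO then go in, and bioluminescence reflecting viable cell number is recorded over 40 h.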

[6] = A CellTox Green Cytotoxicity Assay to monitor cytotoxicity in HepG2 cells - 8 hour (AID 1224890); further: nearly all actives have a fitted effect of over 45% in size
How it was run: as §1

[7] = qHTS assay to identify small molecule antagonists of the estrogen receptor alpha (ER-alpha) signaling pathway using the BG1 cell line in the presence of 0.1 nM 17-beta-estradiol - cell viability counter screen (AID 1259241); further: nearly all actives have a fitted effect of over 40% in size
How it was run: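 CellTiter-Fluor read (30 min, 37C) on ER-alpha/ERE-luc VM7Luc4E2 cells; 22 hr compound treatment; agonist 0.1 nM E2 final; same-well multiplex.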

[8] = qHTS RealTime-Glo MT Cell Viability Assay in HepG2 cells - 16 hour (AID 1224885); further: nearly all actives have a fitted effect of over 50% in size
How it was run: as §3

[9] = qHTS RealTime-Glo MT Cell Viability Assay in HEK293 cells - 8 hour (AID 1224887); further: nearly all actives have a fitted effect of over 50% in size
How it was run: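 600 HEK293 cells per well, dispensed already mixed with RealTime-Glo MT reagents. Compound dosing came 5 h later. The same wells were read for luminescence at 0, 8, 16, 24, 32 and 40 h of exposure at 37 C.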

[10] = qHTS assay to identify small molecule antagonists of the androgen receptor (AR) signaling pathway using the MDA cell line in the presence of 0.5 nM R1881 - cell viability counter screen (AID 1259242); further: nearly all actives have a fitted effect of over 45% in size
How it was run: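 qHTS format. MDA-kb2 (MMTV-luc, AR/GR responsive) + cpd + 0.5 nM R1881 final, 16 hr 37C/0% CO2 → CellTiter-Fluor 30 min → fluorescence intensity.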
Potency means the concentration at half of the fitted maximal effect.

| SMILES | Potency [1] | Potency [2] | Potency [3] | Potency [4] | Potency [5] | Potency [6] | Potency [7] | Potency [8] | Potency [9] | Potency [10] |
| --- | --- | --- | --- | --- | --- | --- | --- | --- | --- | --- |
| CN(C)c1ccc(N=Nc2ccccc2C(=O)O)cc1 | inactive | inactive | inactive | inactive | inactive | inactive | inactive |  |  |  |
| CC1CCCNC1 (stereo unspecified) |  | inactive | inactive | inactive | inactive | inactive | inactive | inactive | inactive |  |
| CCN=C1C=CC(=C(c2ccc(N(CC)CC)cc2)c2ccc(N(CC)CC)cc2)c2ccccc21 | 19.4 µM (active) |  | 7.71 µM (active) | 19.4 µM (active) |  |  | 24.2 µM (active) | 19.4 µM (active) | 17.3 µM (active) |  |
| C=C1C(C)(C)[C@@]2(Cl)C(Cl)[C@]1(Cl)C(Cl)(Cl)C2(Cl)Cl (stereo partly specified) | 53.9 µM (active) |  |  |  | inactive | inactive | inactive |  | 53.9 µM (active) | inactive |
| NC1(c2ccc(-c3nc4ccn5c(=O)[nH]nc5c4cc3-c3ccccc3)cc2)CCC1 | 26.8 µM (active) |  | 3.01 µM (active) |  | inactive | inactive |  | 23.9 µM (active) | 10.7 µM (active) | 33.5 µM (active) |
| C/C=C/C=N/NC(=O)c1ccncc1 | inactive |  |  |  | inactive | inactive | inactive | inactive | inactive |  |
| Clc1ccc(C(Cn2ccnc2)OCc2ccsc2Cl)c(Cl)c1 (stereo unspecified) | 23.9 µM (active) | inactive | 15.1 µM (active) | inactive | inactive |  | inactive |  |  | inactive |
| Cc1nc(Nc2ncc(C(=O)Nc3c(C)cccc3Cl)s2)cc(N2CCN(CCO)CC2)n1 | 26.8 µM (active) | inactive | 30.1 µM (active) | inactive | 23.9 µM (active) |  |  |  |  | inactive |
| O=C(O)c1cccc(Cl)n1 | inactive |  | inactive |  | inactive | inactive | inactive | inactive | inactive | inactive |
| O=C(Nc1ccc(Cl)cc1)Nc1ccc(Cl)c(C(F)(F)F)c1 | 19 µM (active) | inactive | 5.35 µM (active) | inactive | inactive | inactive | inactive |  |  | 11.9 µM (active) |
| CC(=O)OC(OC(C)=O)c1ccc([N+](=O)[O-])o1 | 55.9 µM (active) | inactive |  |  | inactive |  | 55.4 µM (active) |  | 39.6 µM (active) |  |
| CS(C)(=O)=O | inactive |  | inactive |  | inactive | inactive | inactive | inactive | inactive | inactive |
| Cc1c(C)n(Cc2ccccc2)c2ccc(C(=O)OCCN(C)C)cc12 | 23.9 µM (active) | inactive |  |  | inactive |  | inactive |  | inactive |  |
| CCCCCCCCC(C)=O |  | inactive | inactive | inactive | inactive | inactive | inactive | inactive | inactive | inactive |
| O[C@@H](c1cc(C(F)(F)F)nc2c(C(F)(F)F)cccc12)[C@H]1CCCCN1 | 19 µM (active) |  |  |  |  |  | inactive | 21.3 µM (active) | 7.56 µM (active) |  |
| O=C(O)CCCCCCC(=O)O | inactive |  | inactive | inactive | inactive | inactive | inactive | inactive |  | inactive |
| CC(C(O)c1ccccc1)N(C)CCOC(c1ccccc1)c1ccccc1 (stereo unspecified) | 26.8 µM (active) | inactive | 21.3 µM (active) |  |  | 26.8 µM (active) | inactive |  |  | 29.8 µM (active) |
| Cc1c(-c2ccc(O)cc2)n(Cc2ccc(OCCN3CCCCCC3)cc2)c2ccc(O)cc12 | 10.7 µM (active) |  | 2.68 µM (active) | 23.9 µM (active) | inactive |  |  | 23.9 µM (active) | 2.39 µM (active) | 29.8 µM (active) |
| C[n+]1c2cc(N)ccc2cc2ccc(N)cc21 (tested in a mixture with another compound) | 21.3 µM (active) | 23.9 µM (active) | 9.52 µM (active) | 23.9 µM (active) | inactive | 23.9 µM (active) |  |  |  |  |
| COc1cccc(CCc2ccccc2OCC(CN(C)C)OC(=O)CCC(=O)O)c1 (stereo unspecified) |  | inactive | inactive | inactive | inactive | inactive | inactive | inactive | inactive | inactive |
| C/C=C/C(=O)Oc1c(CCCCCC(C)C)cc([N+](=O)[O-])cc1[N+](=O)[O-] | 38.9 µM (active) |  | 19.5 µM (active) |  |  |  | 27.3 µM (active) | 21.9 µM (active) |  | 15.4 µM (active) |
| C=CC(=O)OCCOCC(CC)(COCCOC(=O)C=C)COCCOC(=O)C=C | 25.6 µM (active) | inactive | 16.1 µM (active) | inactive | inactive | inactive | 14.3 µM (active) |  |  |  |
| S=P(N1CC1)(N1CC1)N1CC1 | inactive |  |  | inactive | inactive | inactive | inactive | inactive | inactive | inactive |
| CCCCCCCCCCCCCCCC |  | inactive | inactive | inactive | inactive | inactive | inactive | inactive | inactive | inactive |
| CC(C)(C)c1cc(/C=C2\SC(=N)NC2=O)cc(C(C)(C)C)c1O | 43.6 µM (active) | inactive | 49 µM (active) |  | inactive | 49 µM (active) | inactive |  |  | inactive |
| C=C[C@](C)(O)CC[C@@H]1[C@@]2(C)CCCC(C)(C)[C@@H]2CC[C@@]1(C)O | 49 µM (active) |  | 21.9 µM (active) |  | inactive |  | inactive | 49 µM (active) |  |  |
| O=C[C@H](O)[C@H](O)[C@H](O)CO |  | inactive | inactive | inactive | inactive | inactive | inactive | inactive | inactive | inactive |
